Among all 270,000 compounds or so, about 620 (0.23%) were called active. A call without a number means that no potency is given here. Inconclusive results (about 12%) are left out. This excerpt belongs to a sample that is enriched for actives. A number with no mark means an inactive call. Calls follow the shape of the dose curve; as a rule, active = well fitted inhibition curve with a large enough effect in the polarisation, with a control signal flat (not every such curve was filed as active); inconclusive = small, poorly fitted or top-dose-only effect, or effect the other way, or a change in a side signal; inactive = no such curve, though single readings can be large or run the other way; the % refers to the polarisation.
Potency is read from the fitted curve at half-maximal effect.

Sequence of Menin (Homo sapiens) (O00255 whole entry, looked up, the tested form may be a part): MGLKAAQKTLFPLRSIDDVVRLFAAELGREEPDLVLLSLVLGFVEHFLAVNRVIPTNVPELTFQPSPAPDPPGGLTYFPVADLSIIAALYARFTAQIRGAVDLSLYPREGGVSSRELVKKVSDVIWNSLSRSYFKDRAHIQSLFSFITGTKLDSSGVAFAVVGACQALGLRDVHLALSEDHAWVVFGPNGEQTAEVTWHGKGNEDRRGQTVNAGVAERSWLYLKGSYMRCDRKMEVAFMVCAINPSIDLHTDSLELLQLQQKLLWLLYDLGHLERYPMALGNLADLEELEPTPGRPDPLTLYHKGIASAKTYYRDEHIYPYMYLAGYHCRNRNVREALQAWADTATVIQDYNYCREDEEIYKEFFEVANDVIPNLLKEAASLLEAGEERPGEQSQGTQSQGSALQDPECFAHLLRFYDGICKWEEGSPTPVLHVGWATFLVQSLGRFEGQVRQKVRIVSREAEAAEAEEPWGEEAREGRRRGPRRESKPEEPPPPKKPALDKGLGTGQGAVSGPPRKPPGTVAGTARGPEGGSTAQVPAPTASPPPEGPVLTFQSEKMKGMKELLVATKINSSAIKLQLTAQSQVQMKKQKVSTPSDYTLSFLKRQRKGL

This assay deals with Menin (Homo sapiens) (UniProt O00255). Put plainly: qHTS Assay for Inhibitors Targeting the Menin-MLL Interaction in MLL Related Leukemias: Competition With Texas Red Labeled MLL-derived Mutant Peptide. The note with it: fluorescence polarization; series mostly up to 61.6 µM. The source says:
qHTS Assay for Inhibitors Targeting the Menin-MLL Interaction in MLL Related Leukemias NIH Chemical Genomics Center [NCGC] NIH Molecular Libraries Probe Centers Network [MLPCN] MLPCN Grant: MH084875-01A1 Assay Submitter (PI): Jolanta Grembecka, Tomasz Cierpicki, University of Virginia Translocations of the MLL (Mixed Lineage Leukemia) gene are frequently found in human leukemias affecting both children and adults. Fusion of MLL to one of more than 60 genes results in generation of oncogenic proteins upregulating Hox genes, which are vital to blood cell development. Patients harboring fusion of the MLL gene suffer from aggressive leukemias and respond poorly to available therapies. All of the oncogenic fusion proteins have a preserved N-terminal fragment of MLL that has been identified to interact with menin. It has been recently discovered that association with menin is critical to the leukemogenic activity of the MLL fusion oncoproteins. Selective targeting of the menin-MLL interaction could provide an attractive therapeutic approach to develop novel drugs for MLL-related leukemias. Small molecules blocking the menin-MLL interaction should reverse the oncogenic potential of MLL fusion proteins. We have developed and optimized a fluorescence polarization-based assay for the identification of Menin-MLL inhibitors. The assay was run employing two different MLL-derived peptides. The present assay uses a 12 amino acid peptide labeled with fluorescein at its N-terminus. This peptide consists of the menin high affinity binding motif from MLL and is potently bound by menin. Another peptide with a mutated sequence, labeled with Texas Red, was used in parallel as a less stringent screen for inhibitors.
The Menin protein, the MLL-wild type (w.t.) derived peptide (N-terminal 12 amino acids), the MLL-derived peptide labeled with Texas Red and the MLL-w.t. peptide labeled with Fluorescein were kindly supplied by laboratory of Dr. Jolanta Grembecka, University of Virginia. All protein and peptide solutions were stored in single use aliquots at -80C. The Eu3+ Cyrptate-conjugated mouse monoclonal antibody anti-6 Histidine (Eu3+-AB) and the Streptavidin-XL665 conjugate (XL665) were purchased from Cisbio International (Bedford, MA). All antibody and XL665 conjugate solution stocks were stored in single use aliquots at -20C. The Buffer components for all assays were purchased from Sigma-Aldrich (St. Louis, MO) and Invitrogen (Carlsbad, CA). FP Assay Reagents: 1. FP reaction buffer: 50 mM Tris-HCl pH 7.5, 50 mM NaCl, 1mM DTT. Before use, 0.05% BSA is added. 2. Menin protein, MLL-w.t. labeled with fluorescein, MLL-mutant peptide labeled with texas red. Stored in singe use aliquots at -80C. 3. MLL-w.t. unlabeled peptide as positive control: 10 uM final in FP buffer. FP Assay Procedure: 1. Prepare Menin at 200 nM, MLL-w.t.-fluorescein at 25 nM, and MLL-mutant-texas red at 50 nM mixture in FP buffer. 2. Prepare Menin at 200 nM, MLL-w.t.-fluorescein at 25 nM, MLL-mutant-texas red at 50 nM, and 10 uM MLL-w.t. unlabeled mixture in FP buffer. 3. Prepare MLL-w.t.-fluorescein at 25 nM and MLL-mutant-texas red at 50 nM mixture in FP buffer. 3. Dispense 4 ul per well of reagent in step 1 in columns 2, 4 - 48 in a black 1536 well plate, dispense 4 ul per well of reagents from steps 2 and 3 in columns 1 and 3 respectively. Incubate plate at ambient for 15 minutes. 4. Transfer 23 nl per well of compound to plate and incubate at ambient for 1 hr. 5. Read fluorescence polarization for each label using the PerkinElmer Envision. Envision protocol for fluorescein: FITC FP Dual Enh Mirror, Excitation filter 480, Emission filter (1) P-pol 535, Emission filter (2) S-pol 535 Envision protocol for texas red: FP Dual Enh Mirror, Excitation filter 555, Emission filter (1) P-pol 632, Emission filter (2) S-pol 632
For `COc1cccc(OCC(O)CNC(=O)c2oc3c(C)c(C)ccc3c2C)c1` (configuration not stated), the Potency result was “inactive”.

Take `COc1ccc(NC(=O)CN2C(=O)CSc3ccc(S(=O)(=O)N4CCC(C)CC4)cc32)cc1`: the Potency entry was “inactive”.

`CCCCNC(=O)c1cn(CC)c2cc(N3CCN(C(=O)c4ccco4)CC3)c(F)cc2c1=O`: the Potency entry is “inactive”.

Regarding `O=C(c1ccccc1)N1CCC(CC2CC(c3ccc(Cl)cc3)=NO2)(C(=O)NCC2CCCCC2)CC1` (configuration not stated), the Potency result was “inactive”.

`Cc1cc(C)nc(N/N=C/c2c(CO)cnc(C)c2O)n1`: the Potency entry was “inactive”.

As to `CC1C(=O)C(C)C(c2ccc(O)cc2)NC1c1ccc(O)cc1` (configuration not stated), the Potency entry is “inactive”.

As to `COCCOC(=O)c1sc(=S)n(CCOC)c1N`, the Potency is 28.2 µM (active).

`CCOc1ccccc1NC(=S)NC(=O)CCc1ccccc1`: the Potency result was “inactive”.

`CCOC(=O)N1CC=C2C(C#N)=C(N)C(C#N)(C#N)[C@H](c3cccs3)[C@H]2C1`: the Potency entry is “inactive”.

As for `CCOC(=O)C(Cc1ccc(N)cc1)N1C(=O)c2ccccc2C1=O` (configuration not stated), the Potency entry was “inactive”.

On to `CC1(C)CCSC(/C=C/c2ccccc2)=N1`, for which the Potency is 31.6 µM (active).

For the compound `CCOc1ccc(C(C(=O)NC2CCCC2)N(C(=O)c2snc(C(N)=O)c2N)C2CCCC2)cc1` (configuration not stated), the Potency entry was “inactive”.

Consider `Cc1ccccc1Nc1nc(-c2cccnc2)cs1`, for which the Potency result is “inactive”.

Consider `O=C(COC(=O)c1c2c(nc3ccccc13)/C(=C\c1cccs1)CCC2)Nc1ccccc1Cl`, for which the Potency was 14.1 µM (active).

In the case of `CCC(=O)c1cn(CCOc2ccccc2OC)c2ccccc12`, the Potency entry was “inactive”.

Turning to `COCCN1C(=O)C(=O)/C(=C(/O)c2ccc(S(=O)(=O)N3CCCCC3)cc2)C1c1ccc(OC)c(OC)c1` (configuration not stated), the Potency entry was “inactive”.

`O=C(NCCc1cccc(F)c1)C1CCCN(c2nc3ccccc3s2)C1` (configuration not stated): the Potency result was “inactive”.

Take `COc1cc(CN2CCCC(C(=O)c3ccc(SC)cc3)C2)cc(Cl)c1O` (configuration not stated): the Potency entry was “inactive”.

As to `COc1ccc(C)cc1Nc1n[n+](-c2ccccc2)c(-c2cccc(Cl)c2Cl)s1`, the Potency result was “inactive”.

Regarding `Cc1ccc(C(=O)NNC(=O)c2cccs2)cc1`, the Potency result is “inactive”.

For the compound `C=C1C(=CC=C2CCC[C@@]3(C)[C@@H]2CC[C@H]3[C@H](C)CCCC(C)C)C[C@@H](O)C[C@@H]1O`, the Potency result was “inactive”.

As for `O=C1OC2(CCCCC2)CC2=C1C1O[C@](c3ccsc3)(Cc3ccccc31)O2`, the FP activity change, negative = inhibition is -0.298% [at 11.7 µM].

Take `COc1ccc(CSc2nnnn2-c2ccc(O)cc2)cc1F`: the Potency result is “inactive”.

For `CC(C)CNS(=O)(=O)c1ccc(CCC(=O)NCc2ccc(Cl)cc2)cc1`, the Potency result is “inactive”.

For `COc1ccc(C2CC(O)(c3ccccc3)Oc3cc(C)cc(C)c32)cc1` (configuration not stated), the Potency result was “inactive”.

For `Cc1ccc(O)c(CNc2nc3ccccc3[nH]2)c1`, the Potency result was “inactive”.

For `COc1ccc(CCNC(=O)c2cnc(Cl)c(Cl)c2)cc1`, the Potency entry was “inactive”.

With `O=C(Nc1nc(-c2ccc(-c3ccccc3)cc2)cs1)c1cnccn1`, the Potency result was “inactive”.

As for `CCCCc1cc(=O)oc2c(C)c(OCC(=O)N3CCC(C(N)=O)CC3)ccc12`, the Potency entry was “inactive”.

For the compound `COc1cc(OC)c2c(c1C(CCN1CCCCC1)c1ccc(N(C)C)cc1)OC(=O)CC2c1ccc(N(C)C)cc1` (configuration not stated), the Potency result is “inactive”.

Consider `Cc1nc(-c2ccc(NC(=O)c3cccs3)cc2)cs1`, for which the Potency was 25.1 µM (active).

Consider `COc1ccc(NC(=O)NCCN2CCN(c3ccc(C)cc3)CC2)c(Cl)c1`, for which the Potency result is “inactive”.

As for `CCN(CC)S(=O)(=O)c1ccc(N2CCOCC2)c(NC(=O)C2CSC3(C)CCC(=O)N23)c1` (configuration not stated), the Potency entry was “inactive”.

Regarding `O=C(N/C(=C/c1ccc(Cl)cc1)C(=O)N1CCCCC1)c1ccco1`, the Potency entry was “inactive”.

With `CCCNC(=O)CCc1c(C)nc2c(c(C)nn2-c2ccc(C)cc2)c1C`, the Potency entry was “inactive”.

For `C=CCn1c(SCC(=O)NC)nnc1C12CC3CC(CC(C3)C1)C2`, the Potency entry was “inactive”.

`CCOc1ccc(NC(=O)C2CCN(C(=O)N3CCOc4ccccc43)CC2)cc1`: the Potency entry is “inactive”.

With `CC1Sc2ccc(S(=O)(=O)CCC(=O)NCc3ccccc3Cl)cc2NC1=O` (configuration not stated), the Potency result was “inactive”.

As for `CC(C)C(C)NC(=O)COc1nc2ccccc2nc1N(C)C1CCCCC1` (configuration not stated), the Potency entry was “inactive”.

In the case of `Cc1nnc(NC(=O)C(c2ccccc2)c2ccccc2)s1`, the Potency entry is “inactive”.

Regarding `Cc1ccc2nc(-c3ccncc3)cc(C(=O)Nc3ccncc3)c2c1`, the Potency entry is “inactive”.

Consider `COC(=O)c1ccc(CN2C(=O)NC(c3ccccc3)(c3ccccc3)C2=O)o1`, for which the Potency entry is “inactive”.

Turning to `Cc1ccc(-n2ncc(C(=O)NC3CC3)c2C2CCN(C(=O)OC(C)(C)C)CC2)c(C)c1`, the Potency entry was “inactive”.

Regarding `Cc1ccc(C(=O)Nc2nnc(-c3cccs3)s2)cc1C`, the Potency is 10 µM (active).

Regarding `Cc1cc(=O)oc2c(C)c(OC(C)C(=O)NC3CCN(Cc4ccccc4)CC3)ccc12` (configuration not stated), the Potency entry is “inactive”.

Turning to `O=C(CN1C(=O)COc2ccc(Cl)cc21)N1CCOCC1`, the Potency result is “inactive”.

On to `O=C1CCC(C(=O)N2CCN(c3ccccc3Cl)CC2)CN1CC1CCCCC1` (configuration not stated), for which the Potency entry is “inactive”.

With `COc1ccc(C2/C=C\CN(C(=O)c3ccc(C)cc3)C(Cc3ccccc3)C(=O)N2Cc2ccc(F)cc2)cc1` (configuration not stated), the Potency result was “inactive”.

Turning to `Cc1c(C(=O)NCC(c2ccco2)N2CCCC2)oc2ccc(Cl)cc12` (configuration not stated), the Potency entry was “inactive”.

For `Cc1nn(-c2ccc([N+](=O)[O-])cc2)c(N)c1-c1ccccc1`, the Potency entry was “inactive”.

As for `Cc1nc2ccccc2c(=O)n1Cc1ccc([N+](=O)[O-])cc1`, the Potency result was “inactive”.

In the case of `CC(C)(COC(=O)Nc1ccccc1)COC(=O)Nc1ccccc1`, the Potency result was “inactive”.

Take `COc1ccc(CN2CCC(=O)c3ccccc3S2(=O)=O)cc1`: the Potency entry was “inactive”.

As for `COc1cccc(N(CC(=O)NCc2ccccc2)C(=O)CCC(=O)Nc2nccs2)c1`, the Potency entry is “inactive”.

For `CCOCCCn1c(SCC(=O)Nc2cc(OC)ccc2OC)nc2ccccc2c1=O`, the Potency entry is “inactive”.

Take `COc1ccc(-n2nc(C(=O)NCC(=O)N3CCN(c4ccccc4OC)CC3)c3ccccc3c2=O)c(OC)c1`: the Potency result is “inactive”.

Regarding `Cc1ccc(SCC(CC(C)C)N2CCN(CCc3ccccc3)CCC2=O)cc1` (configuration not stated), the Potency result was “inactive”.

Source of the values: PubChem BioAssay AID1768 (National Center for Advancing Translational Sciences (NCATS), 2009).
